Assay outcomes from PubChem BioAssay.
KDM5B inhibitor: blocks human KDM5B histone demethylase activity | Q9UGL1 | KDM5B demethylase, FDH-coupled NADH fluorescence (FDH is formaldehyde dehydrogenase) | Potency, µM (titrated, usually from 57.7 µM), usual class: inhibitors | 2.6% of 220,000 active | AID 1347165; active means well fitted inhibition curve with a large enough effect; inconclusive means small, poorly fitted or top-dose-only effect; inactive means no such curve, though single readings can be large or run the other way; further: potency means the concentration at half of the fitted maximal effect; 0% is about no effect; nearly all actives have a fitted effect of over 70% in size
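Coupled FDH/NAD⁺ fluorescence readout. KDM5BΔAP 200 nM final; compound titration, 10 min RT preincubation; substrate mix 12.5 µM H3K4me3, 25 µM 2-OG, 50 µM Fe(II), 100 µM ascorbate, 0.25 mM NAD⁺, 0.25 U/mL FDH; ΔRFU over 30 min.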
IP6K1 inhibitor: inhibitors of human IP6K1; Q92551; IP6K1 kinase, ADP-Glo luminescence, 2 h; active compounds read low; activity change, % (series mostly up to about 58 µM); 0.81% of 140,000 active; AID 1645851; in the data active means activity change below about -25%; further: on the % scale 0 is the no-effect control and ±100 the full control effect
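ADP-Glo luminescence measures ADP made by human IP6K1 during a 2 h RT reaction with ATP/IP6 (mix at 1.3 mM/130 uM); top library doses 57.5 and 19.1 uM final.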
* marks the source's active call; other numbers are inactive results. An excerpt weighted towards active compounds, which were near 2.8% of everything screened.

Screening O=C(NCCc1ccccn1)c1cc(-c2ccccc2)nc2ccccc12 returned KDM5B inhibitor inactive.
COc1c(Cl)cc(Cl)cc1/C=C(\C#N)c1nc2ccc(C)cc2[nH]1 was read as KDM5B inhibitor inactive.
For CN1Cc2ncnc(NCC3CC3)c2CN(c2ccc(Cl)cc2)C1=O the results were KDM5B inhibitor inactive and IP6K1 inhibitor -8.
Cn1c(COc2ccccc2Cl)nnc1SC1CCCCCC1=O (stereo unspecified) was read as KDM5B inhibitor inactive.
Cc1cn2nc(C(=O)N3CCN(c4ccccc4F)CC3)cc2c(N2CCCC2)n1 was read as KDM5B inhibitor 32µM* and IP6K1 inhibitor 0.
For COc1ccc2c(C)c(C(=O)NCc3nc(-c4ncccn4)no3)oc2c1 the results were KDM5B inhibitor inactive and IP6K1 inhibitor 12.
For O=C1Nc2ccccc2CC12CCN2Cc1ccc(C(F)(F)F)cc1 (stereo unspecified) the results were KDM5B inhibitor inactive and IP6K1 inhibitor -2.
For COc1ccc(-c2cc(-c3cccs3)nc3c(C)noc23)cc1OC the results were KDM5B inhibitor inconclusive and IP6K1 inhibitor -6.
O=S(=O)(Nc1nc2ccccc2nc1Nc1ccc2c(c1)OCCO2)c1ccc(Cl)cc1 was read as KDM5B inhibitor inactive.
Screening Cn1ncc(N2CCC(CNC(=O)c3cccc4ccnn34)C2)cc1=O (stereo unspecified) returned KDM5B inhibitor 28µM* and IP6K1 inhibitor -3.
Screening CCOc1ccc(NC(=O)CC2C(=O)N(c3ccc(C)cc3)C(=O)N2Cc2ccc(OC)cc2)cc1 (stereo unspecified) returned KDM5B inhibitor inactive and IP6K1 inhibitor -14.
Screening Cc1c(C)n(CCCN2CCOCC2)c2ncn3nc(COc4ccc(Cl)cc4)nc3c12 returned KDM5B inhibitor inactive.
Screening O=c1c2cc(-c3cccs3)nn2ccn1CC(O)c1cccc(Cl)c1 (stereo unspecified) returned KDM5B inhibitor 20µM* and IP6K1 inhibitor 2.
Screening Cc1nn(-c2ccccc2)c2c1C(C1CC1)N(C1CN(C(=O)C3CC3)C1)C2=O (stereo unspecified) returned IP6K1 inhibitor 1.
For Cc1cn2nc(C(=O)Nc3ccc(F)c(C)c3)cc2c(N2CCSCC2)n1 the results were KDM5B inhibitor 32µM* and IP6K1 inhibitor -5.
Screening COc1ccc(-c2ccnc3nc(C4CCC4)nn23)c(F)c1 returned KDM5B inhibitor 28µM* and IP6K1 inhibitor 11.
For O=C(NCc1cccc(Cl)c1)C1CCc2nnc(C3CC3)n21 (stereo unspecified) the results were IP6K1 inhibitor 9.
Screening Cc1ccccc1C(=O)N1CCc2nc3cc[nH]n3c(=O)c2C1 returned KDM5B inhibitor 28µM* and IP6K1 inhibitor 4.
`c1ccc(CNc2ncc(-c3ccc(N4CCOCC4)cc3)c3c2OCC3)cc1` gave KDM5B inhibitor 40µM* and IP6K1 inhibitor 6.
CC(C)(C)c1ccc(/C=N/OCC(=O)Nc2ccc3c(c2)OCCO3)cc1 was read as KDM5B inhibitor inactive.
For Cc1ccc(F)c(NC(=O)[C@@H]2COCC(=O)N2Cc2ccc(F)cc2)c1 the results were KDM5B inhibitor 40µM* and IP6K1 inhibitor -2.
For COc1cccc(-c2ncc(CNC(=O)[C@H]3CC[C@@H](N)C3)s2)c1 the results were KDM5B inhibitor 25µM* and IP6K1 inhibitor 23.
CC1CCN(S(=O)(=O)c2ccc(-c3nc(C#N)c(NCCCn4ccnc4)o3)cc2)CC1 was read as KDM5B inhibitor inactive.
Screening COCCN1CCC(CNc2nccc(-c3ccccn3)n2)C1 (stereo unspecified) returned KDM5B inhibitor 28µM* and IP6K1 inhibitor 47.
`Cn1ncc2c(C(=O)NCCc3ccccn3)cc(-c3cccc(C(F)(F)F)c3)nc21` gave IP6K1 inhibitor 5.
Cc1ccc2[nH]c(=O)c(CCC(=O)NC3CCN(Cc4ccccc4)CC3)cc2c1 was read as KDM5B inhibitor 25µM* and IP6K1 inhibitor 28.
Screening COc1ccccc1-c1nc(C(=O)NCc2cccs2)n2ccccc12 returned KDM5B inhibitor inconclusive and IP6K1 inhibitor 36.
`CCC(CO)NC(=O)c1nn(-c2ccccc2F)nc1CO` (stereo unspecified) gave KDM5B inhibitor inactive.
Screening CS(=O)(=O)c1ccc(CN2CCN3C(=O)N(Cc4ccccn4)C[C@H]3C2)cc1 returned KDM5B inhibitor 28µM* and IP6K1 inhibitor -9.
Screening Cc1ccc(-c2ccc3nnc(CNC(=O)Cc4cccc(C)c4)n3n2)cc1 returned KDM5B inhibitor inconclusive and IP6K1 inhibitor -14.
Screening Cc1cn2nc(C(=O)NCCc3ccccc3)cc2c(=O)[nH]1 returned KDM5B inhibitor inactive and IP6K1 inhibitor -1.
O=C1CC2(CCN(C(=O)c3ccc4c(c3)OCO4)CC2)Oc2cc(Cl)ccc21 was read as KDM5B inhibitor inactive and IP6K1 inhibitor -3.
Cc1cc(C)cc(NC(=O)Cc2c[nH]c3ccccc23)c1 was read as KDM5B inhibitor inactive.
Screening CCOc1ccc(N2C(=O)CN(S(=O)(=O)c3ccccc3)CC2(C)C(=O)NCCC(C)C)cc1 (stereo unspecified) returned KDM5B inhibitor inactive.
N#Cc1ccc(Oc2c(-c3ccccc3)cccc2-c2ccccc2)cc1C#N was read as KDM5B inhibitor inactive.
For Cc1ccc(-c2cn3cc(C(=O)N4CCN(C)CC4)nc3s2)cc1 the results were IP6K1 inhibitor 9.
COc1cc(C(=O)N2CCC(CC(=O)NCCN(C)C)CC2)cc(OC)c1OC was read as KDM5B inhibitor inactive.
`O=C1CCN(C(=O)c2cccs2)CCCC(C(=O)N2CCN(c3ccccn3)CC2)CCN1` (stereo unspecified) gave KDM5B inhibitor inconclusive and IP6K1 inhibitor 1.
`COc1ccc(CCc2nc3nccc(-c4cccnc4)n3n2)cc1` gave KDM5B inhibitor inactive and IP6K1 inhibitor 6.
For COc1ccc(-c2nc(N3CCOC[C@H]3C)cc3c2CN(C(C)C)C3=O)cc1 the results were KDM5B inhibitor inactive and IP6K1 inhibitor 13.
Screening COc1ccc(CC(=O)NCC(=O)N2CCN(c3ccccn3)CC2)cc1 returned KDM5B inhibitor 32µM* and IP6K1 inhibitor 6.
COc1ccc(OC)c(CNC(=O)c2ccc(-c3ccc(N4CCSCC4)nc3)cc2)c1 was read as KDM5B inhibitor inactive and IP6K1 inhibitor -5.
COc1ccc(Cl)cc1-c1ccc2c(c1)C(=O)N1CCN(C(=O)C3CCNCC3)C[C@@H]1C(=O)N2 was read as KDM5B inhibitor inconclusive and IP6K1 inhibitor -9.
N#Cc1ccc(CN2CCC3(COc4ccccc4C(=O)N3)C2)cc1 (stereo unspecified) was read as KDM5B inhibitor 40µM* and IP6K1 inhibitor 17.
CN(C)c1cccc(-c2n[nH]c3c2CC(=O)N(CC2CC2)C3)c1 was read as KDM5B inhibitor 20µM* and IP6K1 inhibitor -4.
For Cc1ccc(C)c(-c2cc3c(=O)n(CCNC(=O)c4cccc(N(C)C)c4)ccn3n2)c1 the results were KDM5B inhibitor 32µM* and IP6K1 inhibitor 7.
For CC(NC(=O)CCc1ccccc1)C(=O)N1CCN(c2ccccn2)CC1 (stereo unspecified) the results were KDM5B inhibitor 25µM* and IP6K1 inhibitor 13.
